The panel holds about 83,000 compounds, 20% with a hit somewhere; the sample as a whole holds those more often.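 The test compound was applied at a single concentration to cells in 96-well plates for 48 hours, and percent growth was recorded.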 Calls of active or inactive are those of the source. The calls were made as follows: active = growth percent below 10; inactive = the rest.
Key:
Assay in all cases: NCI-60 one-dose screen, 48 h (100 = growth as untreated, 0 = no growth, -100 = all killed)
Settings in all cases: 10 µM unless noted
[1] = test system: SR leukemia
[2] = test system: RPMI-8226 leukemia
[3] = test system: OVCAR-8 ovarian
[4] = test system: OVCAR-5 ovarian
[5] = test system: OVCAR-4 ovarian
[6] = test system: SK-OV-3 ovarian
[7] = test system: IGROV1 ovarian
[8] = test system: OVCAR-3 ovarian
[9] = test system: HS 578T breast
[10] = test system: NCI/ADR-RES ovarian
[11] = test system: T-47D breast
[12] = test system: BT-549 breast
[13] = test system: MDA-MB-435 melanoma
[14] = test system: SW-620 colon
[15] = test system: MCF7 breast
[16] = test system: HCT-116 colon
[17] = test system: HCC-2998 colon
[18] = test system: KM12 colon

Measured: growth

COc1cc(-c2cnc3nonc3n2)c(OC)c2c1OCO2
inactive: [1] 50.1% | [2] 65.7% | [3] 97.8% | [4] 124% | [5] 75.3% | [6] 105% | [7] 82.7% | [8] 76.9% | [9] 105% | [10] 99.3% | [11] 85.4% | [12] 105% | [13] 111% | [14] 101% | [15] 81.3% | [16] 99.1% | [17] 102% | [18] 103%

COc1ccc(/C=C2\CN(C(=O)CCN3CCC(=NO)CC3)C/C(=C\c3ccc(OC)cc3)C2=O)cc1
active: [1] 2.16% | [2] -11.1% | [4] -4.94% | [7] -14.1% | [8] 6.9% | [9] 6.95% | [13] -61.4% | [14] -39.3% | [15] -0.32% | [16] -31.8% | [17] -89.5% | [18] -59.6%
inactive: [3] 19.6% | [5] 28.2% | [6] 68% | [10] 11.3% | [11] 23.3% | [12] 15.2%

CC1(C)CC(C(=O)OCCCCCCCCCCC[P+](c2ccccc2)(c2ccccc2)c2ccccc2)C(C)(C)N1O (stereo unspecified)
inactive: [10] 14.6%
active: [1] -58.4% | [2] -43.8% | [3] -39% | [4] -62.9% | [5] -31.5% | [6] -19.5% | [7] -58.7% | [8] -95.9% | [9] -44% | [11] -54.3% | [12] -42.1% | [13] -70.3% | [14] -81% | [15] -80.6% | [16] -8.91% | [17] -84.9% | [18] -94.6%

C=C1C(=O)O[C@H]2[C@H]1CC/C(Cn1cc(Cn3ccc4ccccc43)nn1)=C\CC[C@@]1(C)O[C@@H]21
active: [1] -18.4% | [2] -34.6% | [8] -59.7% | [11] -17.9% | [14] -77.1% | [15] -73.9% | [16] -89.5%
inactive: [3] 11% | [4] 71.5% | [5] 45.4% | [6] 101% | [7] 47.8% | [9] 69.4% | [10] 77.9% | [12] 58.7% | [13] 19.9% | [17] 69% | [18] 66.5%

COc1cc2nc3cc([N+](=O)[O-])ccc3c(NCCCNCC(C)(C)O)c2cc1OC
inactive: [10] 87.6%
active: [1] 5.93% | [2] -9.27% | [3] -45% | [4] -3.65% | [5] -37.2% | [6] -46% | [7] -18% | [8] -60.3% | [9] -18.6% | [11] -40.6% | [12] -71.3% | [13] -85.8% | [14] -11.8% | [15] -33.5% | [16] -46% | [17] -70.2% | [18] -47.2%

COc1cc(NCCCCN=C(N)N)c2ncccc2c1
inactive: [1] 116% | [2] 87.7% | [3] 60.8% | [4] 86.7% | [6] 88.3% | [7] 56.8% | [9] 94% | [10] 104% | [11] 18% | [12] 54.4% | [13] 104% | [14] 80.8% | [16] 79.1% | [17] 84.3% | [18] 47.5%
active: [5] -99.4% | [8] 8.54% | [15] -48%

C/C(Cc1ccc(Cl)cc1)=C(\c1ccc(OCCN2CCCCCC2)cc1)c1ccc(OC(=O)Cc2ccccc2)cc1
active: [1] 1.29%
inactive: [2] 33% | [3] 72.1% | [4] 73.8% | [5] 85% | [6] 90.6% | [7] 44.9% | [8] 69.6% | [9] 62.3% | [10] 72.4% | [11] 57.6% | [12] 89.3% | [13] 46.3% | [14] 57.4% | [15] 18.6% | [16] 38.2% | [17] 22.3% | [18] 50.2%

C(=N\Nc1ccccn1)/c1ccccn1
inactive: [1] 15.8% | [2] 35.5% | [3] 13.6% | [4] 40.7% | [5] 10.6% | [6] 30.5% | [7] 10.7% | [9] 62.8% | [11] 22.8% | [13] 33.6% | [14] 37.4% | [15] 12.4% | [17] 19.2% | [18] 29.6%
active: [8] 7.56% | [10] -9.79% | [12] -16.8% | [16] 4.73%

CN1CCOCCOCCOc2ccccc2NC(=O)c2nc(cnc2N)-c2ccc(cc2)S1(=O)=O
inactive: [2] 30.3% | [3] 64% | [4] 148% | [5] 46.1% | [6] 41% | [7] 50.8% | [8] 43.7% | [9] 66.4% | [10] 43.5% | [11] 80.1% | [12] 48.1% | [13] 58.3% | [14] 48.7% | [15] 31.1% | [16] 29.1% | [17] 32.2% | [18] 33.3%
active: [1] -16.3%

Oc1ccccc1/C=N/Nc1ccc2ccccc2n1
inactive: [2] 35.2% | [3] 33.2% | [4] 81% | [6] 43% | [7] 28.1% | [9] 79.3% | [10] 22.9% | [11] 21.8% | [12] 66.8% | [13] 65.2% | [14] 34% | [16] 22.3% | [17] 68.6% | [18] 46.3%
active: [1] 8.32% | [5] -0.697% | [8] 8.79% | [15] -18%

Nc1c(C(=O)Nc2cccc3c2OCCO3)sc2nc3c(cc12)C(=O)CCC3
active: [13] -60.4%
inactive: [1] 36.3% | [2] 33.7% | [3] 51.8% | [4] 36.1% | [5] 71% | [6] 70.5% | [7] 48% | [8] 16.2% | [9] 29.5% | [10] 14.1% | [11] 36.5% | [12] 62.7% | [14] 25.2% | [15] 18.6% | [16] 33.8% | [17] 46.6% | [18] 23.4%

Nc1nc(SCc2ccccc2)c2ncn(C3CCCC3)c2n1
inactive: [1] 81.4% | [2] 92.9% | [3] 110% | [4] 96.4% | [5] 101% | [6] 107% | [7] 98.1% | [8] 112% | [9] 139% | [10] 92.5% | [11] 98.7% | [12] 116% | [13] 104% | [14] 102% | [15] 91.7% | [16] 107% | [17] 107% | [18] 113%

CC(=O)Nc1ccc2c(c1)c(NC(C)=O)nn2C(=O)Nc1ccc(Cc2ccccc2)cc1
inactive: [1] 98.7% | [2] 88.8% | [3] 71.8% | [4] 67.1% | [5] 89.4% | [6] 67.3% | [7] 83.2% | [8] 84.4% | [9] 56.9% | [10] 89.4% | [11] 82.5% | [12] 43% | [13] 82.2% | [14] 102% | [15] 89.6% | [16] 61% | [17] 78.8% | [18] 85.9%

N#CC1=C(N)Oc2c(ccc3ccccc23)C1c1cccs1 (stereo unspecified)
inactive: [3] 17.2% | [4] 34.9% | [5] 12.6% | [7] 60.3% | [9] 22.3% | [10] 14.5% | [11] 64.3% | [12] 25% | [14] 23.8% | [17] 16.7%
active: [1] -11.2% | [2] -17.3% | [6] 5.5% | [8] -38.8% | [13] -31% | [15] 7.97% | [16] 8.25% | [18] 4.37%

O=C1/C(=C/c2ccccc2)CN(CCC(=O)N2C/C(=C\c3ccccc3)C(=O)/C(=C/c3ccccc3)C2)C/C1=C\c1ccccc1
active: [2] -18.8% | [13] -40.7% | [14] 7.07% | [15] -2.24% | [16] -60.6%
inactive: [1] 16.5% | [3] 16.9% | [4] 91% | [5] 67.8% | [6] 51.3% | [7] 70.6% | [8] 32.8% | [9] 58.1% | [10] 76.1% | [11] 26.6% | [12] 56.3% | [17] 26.7% | [18] 10.1%

COc1ccc(C2CC(=O)Nc3c2c(C)nn3-c2nc3ccccc3[nH]2)cc1 (stereo unspecified)
inactive: [2] 20.4% | [3] 108% | [4] 112% | [5] 121% | [6] 122% | [7] 12.6% | [8] 18.3% | [9] 61.7% | [10] 96.3% | [11] 111% | [12] 113% | [13] 99.9% | [14] 48.2% | [15] 91.6% | [16] 108% | [17] 112% | [18] 30.4%
active: [1] -36%

CCOC(=O)c1c2c(n3ccc(NC(=O)CCN4CCCCC4)cc13)C(=O)c1ncccc1C2=O
inactive: [6] 26.2% | [7] 35.1% | [9] 40.2% | [10] 36.8% | [11] 44.6% | [12] 58.5%
active: [1] -46.6% | [2] -6.64% | [3] -27% | [4] -58.9% | [5] -13.5% | [8] -10.9% | [13] -61.8% | [14] -20.2% | [15] -61.1% | [16] -61.1% | [17] -66% | [18] -75.6%

From PubChem BioAssay (NCI)
